G9a inh: inhibitors of human histone lysine methyltransferase G9a. Q96KQ7. G9a H3K9 monomethylation, AlphaScreen, 2 h. Potency, µM (titrated, usually from 102 µM), for the others: at the highest dose activity, negative = inhibition, actives largely listed as inhibitors. hit rate 8.8% among 350,000; also: % is scaled to controls: 0 for no effect and ±100 for the full control effect; nearly all actives have a fitted effect of over 75% in size
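G9a (20 nM) preincubated 15 min RT with compounds, then 500 nM biotinylated H3K9 peptide and 20 uM SAM added; 2 h RT reaction. Monomethyl-H3K9 product detected by AlphaScreen with anti-H3K9me1 antibody, streptavidin donor and anti-rabbit IgG acceptor beads.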
JMJD2A Tudor inh: inhibitors of human JMJD2A Tudor domain; O75164; AlphaScreen JMJD2A-Tudor / H3K4me3 peptide binding; Potency, µM (series often up to 114 µM), inactives show at the top dose activity change, negative = inhibition, actives largely listed as inhibitors; hit rate 4.4% among 390,000; also: % is scaled to controls: 0 for no effect and ±100 for the full control effect; nearly all actives have a fitted effect of over 50% in size
Target sequence (O75164 whole entry, looked up, the tested form may be a part): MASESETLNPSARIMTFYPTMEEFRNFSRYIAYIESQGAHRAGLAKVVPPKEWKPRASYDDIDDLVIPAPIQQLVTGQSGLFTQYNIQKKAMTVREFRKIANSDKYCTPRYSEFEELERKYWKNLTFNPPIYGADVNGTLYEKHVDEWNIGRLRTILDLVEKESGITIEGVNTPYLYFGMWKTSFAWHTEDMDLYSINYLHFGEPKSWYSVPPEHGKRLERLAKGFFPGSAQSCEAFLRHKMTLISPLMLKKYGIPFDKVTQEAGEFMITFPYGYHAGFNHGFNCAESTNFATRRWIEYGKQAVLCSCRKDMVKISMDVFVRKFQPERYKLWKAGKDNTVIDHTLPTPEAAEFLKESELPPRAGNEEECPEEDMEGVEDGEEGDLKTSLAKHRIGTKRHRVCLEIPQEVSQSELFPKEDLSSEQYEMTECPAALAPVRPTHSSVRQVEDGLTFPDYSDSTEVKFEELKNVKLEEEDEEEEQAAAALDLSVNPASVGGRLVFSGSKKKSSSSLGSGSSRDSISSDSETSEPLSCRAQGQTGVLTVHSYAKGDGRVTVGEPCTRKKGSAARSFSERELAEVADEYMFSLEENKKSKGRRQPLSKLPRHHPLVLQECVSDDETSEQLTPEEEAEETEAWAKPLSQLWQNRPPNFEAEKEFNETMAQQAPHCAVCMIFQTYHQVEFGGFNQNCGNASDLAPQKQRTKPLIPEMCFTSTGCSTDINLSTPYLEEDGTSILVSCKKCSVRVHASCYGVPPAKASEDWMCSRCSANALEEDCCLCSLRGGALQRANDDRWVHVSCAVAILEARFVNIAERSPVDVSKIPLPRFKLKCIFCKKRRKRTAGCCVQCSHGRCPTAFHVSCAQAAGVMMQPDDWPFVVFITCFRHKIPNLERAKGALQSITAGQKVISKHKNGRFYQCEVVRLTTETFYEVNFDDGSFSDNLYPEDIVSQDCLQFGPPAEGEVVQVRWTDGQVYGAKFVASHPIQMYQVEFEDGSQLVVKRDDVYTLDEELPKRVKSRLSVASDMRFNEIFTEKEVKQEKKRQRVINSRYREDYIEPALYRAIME
TDP1 block: TDP1 (human) enzyme inhibition; recombinant TDP1, AlphaScreen DNA substrate cleavage; Potency, µM (doses to about 130 µM), without a hit: at the highest dose activity change, negative = inhibition, hits mostly inhibitors; AID 485290; Q9NUW8; hit rate 0.28% among 350,000; also: % is scaled to controls: 0 for no effect and ±100 for the full control effect; nearly all actives have a fitted effect of over 40% in size
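Compounds were preincubated with Tdp1 (1 nM final) for 15 min at room temperature before substrate (15 nM final) started a 5 min reaction; beads (10 ug/ml final) were then added for 10 min before AlphaScreen detection.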
HP1b chromo inh: inhibitors of HP1-beta chromodomain binding to methylated histone tails | hit rate 0.56% among 390,000 | P83916 | AlphaScreen HP1-beta / biotin-H3K9me3 peptide binding | Potency, µM (top dose mostly 114 µM), without a hit: at the highest dose activity change, negative = inhibition, hits mostly inhibitors | AID 540317; also: nearly all actives have a fitted effect of over 70% in size
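AlphaScreen: HP1-beta (50 nM) preformed 30 min with biotin-H3(1-18)K9me3 peptide (50 nM) in PBS pH 7.4, 0.01% Tween-20. Compound added for 30 min at RT, then streptavidin donor/nickel chelate acceptor beads (10 ug/mL) for 30 min.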
BAZ2B inh: blocks human BAZ2B. AlphaScreen BAZ2B-H3K14Ac peptide displacement. Potency, µM (top dose mostly 114 µM), for inactives: at the top dose activity change, negative = inhibition, hits mostly inhibitors. hit rate 4.4% among 360,000. Q9UIF8; also: % is scaled to controls: 0 for no effect and ±100 for the full control effect; nearly all actives have a fitted effect of over 60% in size
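BAZ2B 50 nM plus b-H3(5-23)K14Ac 50 nM, PBS pH 7.4/0.01% Tween-20, 30 min RT; compound added (max 110 uM), 30 min RT; streptavidin donor/Ni-chelate acceptor beads 10 ug/mL final, 20 min dark; AlphaScreen read.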
Sfp PPTase inh: Sfp phosphopantetheinyl transferase inhibition; Q9F4F7; Biochemical Sfp PPTase activity, qHTS; Potency, µM, for the others: largest response in the series, negative = inhibition, usual class: inhibitors; hit rate 3.5% among 310,000; AID 1490;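 also: the enzyme is Sfp with the accession as filed and its product quenches rhodamine fluorescence; 0% = enzyme reaction without inhibitor and -100% = no enzyme wells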
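After 15 min at room temperature with compound, 15 nM Sfp received 5 uM rhodamine-CoA plus 12.5 uM BHQ-2-ybbR (50 mM Hepes pH 7.6, 10 mM MgCl2). Rate came from the fluorescence difference over 30 min, ex 525/em 598 nm.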
Active calls of the source: *; ? = inconclusive; . = no result shown; [ ] = remark or other dose. Shown are actives, neighbours in structure and some others; about 12% of the full set was active somewhere. Calls follow the shape of the dose curve; as a rule, active = well fitted curve in the direction sought with a large enough effect; inconclusive = small, poorly fitted or top-dose-only effect, or another doubt; inactive = no such curve, though single readings can be large; an effect the other way counts as inactive or inconclusive. Potency is read from the fitted curve at half-maximal effect.

SMILES	G9a inh	JMJD2A Tudor inh	TDP1 block	HP1b chromo inh	BAZ2B inh	Sfp PPTase inh
O=C(CSc1cccc[n+]1[O-])Nc1cc2c(cc1Cl)C(=O)c1ccccc1C2=O	7.9µM*	?	-3%	6%	?	?
Cc1[nH]c(C(=O)O)c(C#N)c1C(=O)c1ccccc1	?	-14%	.	15%	-18%	-4%
CC1CCCC(NC(=O)COC(=O)/C=C/c2ccc([N+](=O)[O-])cc2)C1C (centres undefined)	.	-8%	0%	7%	.	.
O=C(Nc1nnc(C2=COCCO2)o1)c1cccc(Br)c1	45%	-3%	5%	35%	71µM*	15%
Cc1cccc2c(N=Nc3ccccc3)c(O)[nH]c12	40µM*	-10%	.	7%	3%	7%
Nc1nc2[nH]cc(CCc3ccc(C(=O)NC(CCC(=O)O)C(=O)O)cc3)c2c(=O)[nH]1 (centres undefined)	-15%[12.7 µM]	.	.	.	.	11%
Cc1cc(Nc2ccc(C(=O)O)c(O)c2)n2ncnc2n1	?	-22%	5%[12.3 µM]	34%	-3%	.
CCC(CO)Oc1cc(NC(=O)c2ccc(F)cc2)c2ncn(C(C)C)c2c1 (centres undefined)	7%[0.501 µM]	50µM*	-9%	4%	-1%	.
Nc1[nH]n(-c2c(Cl)cc(Cl)cc2Cl)c(=O)c1N=Nc1ccc(S(=O)(=O)Nc2ncccn2)cc1	.	-24%	3%	10%	.	.
S=c1[nH]nc(Cc2noc3ccccc23)n1-c1ccc(Cl)cc1	1.4µM*	?	3%	0%	-13%	-8%
O=C(NC1CCCCCCC1)c1ccco1	-13%[12.7 µM]	-1%	-2%	31%	-5%	11%
O=C(c1ccc(S(=O)(=O)N2CCCCCC2)cc1)N1CCN(c2ccccc2F)CC1	.	-4%	.	18%	.	.
CC1=C(C(N)=O)C(c2ccc(Cl)c(Cl)c2)n2ncnc2N1 (centres undefined)	9%	2%	.	21%	7%	22%
COc1ccc2c(c1)c(-c1csc(N)n1)c(C)n2C	7%[0.501 µM]	-55%	.	-13%	79µM*	-16%
O=S(=O)(c1cccc2nsnc12)N1CCN(c2ccccc2F)CC1	.	50µM*	4%	?	?	0%
CC(Oc1ccccc1)C(=O)OCC(=O)N1CC(=O)Nc2ccccc21 (centres undefined)	10%	1%	5%	45%	-14%	8%
C=CCn1c(-c2ccco2)n[nH]c1=S	?	10µM*	.	38%	-5%	-15%
Cc1nc(=O)c(-c2ccccc2)c(C)n1-c1cccc(C(=O)O)c1	-17%	-11%[11.4 µM]	4%	49%	9%	11%
Cc1ccc(C)c(N2CCN(C(=O)c3ccc(CS(=O)Cc4cccc(Cl)c4)o3)CC2)c1 (centres undefined)	?	?	5%	-7%	?	-20%
COc1ccc(NS(=O)(=O)c2cccc(C(=O)NC3CCC(O)CC3)c2)cc1 (centres undefined)	24%	-8%	3%[56.1 µM]	39%	-5%	5%
COc1cc(OC)c(OC)cc1/C=C1\SC(N2CCCCC2)=NC1=O	?	-28%	.	-8%	-17%	1%
O=C1c2ccccc2C(=O)N1CC#CCN1CCN(C2CCCCC2)CC1	20µM*	?	-5%	15%	?	5%
O=C(Cc1nc(-c2ccc(Br)s2)cs1)NCCN1CCOCC1	-1%[12.7 µM]	-20%	7%	-2%	4%	50µM*
O=C(CN(C(=O)Cn1nnc(-c2ccc(F)cc2)n1)c1cccc(F)c1)NC1CCCC1	-8%	-1%	.	1%	2%	29%
CN1C(=O)C(=O)/C(=C(/O)c2ccccc2)C1c1ccccc1 (centres undefined)	?	-22%	.	21%	-4%	11%
SMILES	G9a inh	JMJD2A Tudor inh	TDP1 block	HP1b chromo inh	BAZ2B inh	Sfp PPTase inh
Cc1ccc(C(=O)c2c3ccc([N+](=O)[O-])cc3[n+]([O-])n2CCC(N)=O)cc1	50µM*	-31%	.	12%	?	11%
CN(C)CCN(Cc1cc2cc3c(cc2nc1Cl)OCO3)C(=O)c1ccco1	-8%	-14%	.	28%	-8%	8%
Cc1ccc(C(=O)Nc2ccc(C(=O)N/N=C/c3ccccn3)cc2)cc1	-46%	-14%	5%	59%	20%	5%
Cc1ccc(S(=O)(=O)Nc2nc(C)c(C)s2)cc1	22µM*	-9%	5%	44%	-28%	-6%
CC(=O)c1cc(-c2ccccc2)n(CC(=O)NCc2ccccc2C)c1C	-8%[59 µM]	0%	-2%	29%	-1%	.
COc1cccc(CC2(CO)CCCN(Cc3cn[nH]c3-c3cc(C)ccc3C)C2)c1 (centres undefined)	.	-25%	3%	30%	-11%	2%
NS(=O)(=O)c1ccc(-c2ccc(/C=N/Nc3ccc(C(=O)O)cc3)o2)cc1	.	-14%[11.4 µM]	?	14%	-7%	50µM*
O=C1CC(c2nc(-c3ccc(Cl)cc3)no2)CN1c1ccc2c(c1)OCCO2 (centres undefined)	8%[59 µM]	-12%	6%	7%	-6%	.
CC(C)NC(=O)c1ccc2c(c1)N(Cc1cccc(Cl)c1)C(=O)c1ccccc1S2=O (centres undefined)	-2%[59 µM]	-9%	4%	31%	-2%	.
O=C(O)c1ccccc1NC(=O)c1cc2ccccc2oc1=O	50µM*	0%	2%	35%	-17%	?
COc1ccc(N2CCN(C(=O)CCCOc3cc(=O)n(C)c4ccccc34)CC2)cc1	79µM*	?	-2%	-6%	?	-5%
Cc1cc(N2CCN(C(=O)c3ccco3)CC2)c2ccccc2n1	?	-14%	4%	33%	-14%	22%
CN(C)CCCNC(=O)C[C@H]1C[C@H](C(=O)N2CCOCC2)[C@@]2(C)c3[nH]c4cc(CCC(=O)N(C)C)ccc4c3CCN2C1=O	.	-14%	-2%[56.1 µM]	24%	.	.
COc1ccccc1N1CCN(S(=O)(=O)c2cn(C)nc2C)CC1	14%	-12%	3%	30%	-14%	10%
O=C(O)c1cn(-c2ccc(F)cc2)c2cc(N3CCNCC3)c(F)cc2c1=O	?	50µM*	7%[56.1 µM]	24%	.	11%
O=C(NNc1c(F)c(F)cc(F)c1F)c1ccc(Cl)nc1	50µM*	-5%	11%	25%	-21%	12%
COC(=O)C1=NNC(C(=O)c2ccco2)C1c1ccc(OC)cc1 (centres undefined)	-38%	-8%	2%	46%	-35%	7%
COCCN(C(=O)c1cccc(N2C(=O)CCC2=O)c1)c1nc(-c2ccc([N+](=O)[O-])cc2)cs1	-48%	-32%	-3%	-11%	-27%	.
Cn1cccc1C(=O)OCC(=O)c1cc2ccccc2o1	45µM*	?	2%	-8%	-22%	-9%
COCCN1CCn2c(nc3cc(Nc4nnc(C)c5ccccc45)ccc32)C1	?	89µM*	.	34%	?	6%
